PubChem BioAssay
Results filed as inconclusive are left out. Calls of active or inactive are those of the source.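 Rule for the calls, unless noted: active = viability loss from added drug above about 55%, and viability with drug at most 40%, in both replicates (limit read from the data, passing the limit was not always enough); inconclusive = both conditions met in only one replicate; inactive = neither replicate meets both conditions.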

How the values were obtained:
[1] = target: Pantothenate synthetase (Mycobacterium tuberculosis (strain ATCC 25618 / H37Rv)) (UniProt P9WIL5); assay: Recombinant Mtb pantothenate synthetase (PanC) inhibitors, coupled enzyme, confirmatory (AID 375; call rule not given here;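 note: 0% = full reaction with vehicle and 100% = no enzyme background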); conditions: coupled enzyme assay; at 10 µM, stronger effect = higher value
Chain of Pantothenate synthetase (Mycobacterium tuberculosis (strain ATCC 25618 / H37Rv)) (P9WIL5 whole entry, looked up): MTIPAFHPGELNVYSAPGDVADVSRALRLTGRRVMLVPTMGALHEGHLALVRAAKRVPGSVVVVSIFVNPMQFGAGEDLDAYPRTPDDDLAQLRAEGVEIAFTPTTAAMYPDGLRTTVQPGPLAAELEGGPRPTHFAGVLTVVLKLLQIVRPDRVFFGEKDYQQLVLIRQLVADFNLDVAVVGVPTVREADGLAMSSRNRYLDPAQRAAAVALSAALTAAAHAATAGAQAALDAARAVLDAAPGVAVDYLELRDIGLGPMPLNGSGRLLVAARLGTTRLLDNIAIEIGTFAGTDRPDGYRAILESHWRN

[2] = SK-BR-3 cell growth inhibitors, pilot screen, 24 h, human (AID 572;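 active = viability at or below 10% of carrier control in both of two separate runs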;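 note: compound exposure lasted between 18 and 24 h rather than exactly 24 h; 100% = carrier-treated control wells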); conditions: SK-BR-3 viability, CellTiter-Glo luminescence, at 10 µM, stronger effect = lower value
[3] = HUVEC growth inhibition – cell-based, human, primary screen (AID 575;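 active = viability at or below 30% in both replicate assays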;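 note: 100% = median of untreated cell wells with 0.1% DMSO on each plate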); conditions: HUVEC proliferation, CellTiter-Glo luminescence, 72 h; at 10 µM; stronger effect = lower value
[4] = reversal of MRP1-mediated doxorubicin resistance, pilot screen, H69AR cells, doxorubicin co-treatment (AID 601); conditions: CellTiter-Glo, 72 h, at 10 µM; for differential viability (reversal): stronger effect = higher value
[5] = 384-well plate pilot, post-Golgi transport modulator project, inhibition of yeast transport mutant growth (AID 636; in the data active = inhibition above about 31%); conditions: absorbance 615 nm, about 18 h, stronger effect = higher value
[6] = growth suppression of yeast trafficking mutant, preliminary HTS, modulators of trafficking downstream of Golgi apparatus project, 1536-format plate, OD 615 nm (AID 637; in the data active = inhibition above about 30%); conditions: yeast transport mutant growth, absorbance 615 nm, 18 h; stronger effect = higher value
[7] = growth inhibitors of H69AR lung tumor, primary screen, human, duplicate replicates (AID 580;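 active = viability at or under a set limit in both replicates, limit being median viability minus 3 SD, cut at about 48% in these data, passing the limit was not always enough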;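 note: 100% = mean luminescence of untreated wells and 0% = no signal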); conditions: H69AR lung tumor cells viability, ATP luminescence, 72 h; at 10 µM; stronger effect = lower value
[8] = OD615 S. cerevisiae growth inhibition, permissive medium, pilot counter-assay, permissive growth control for S. cerevisiae lifespan shortening project (AID 705;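 active = growth inhibition above 25% in both replicates, a cutoff set 3 SD above the mean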); conditions: OD615, 24 h, at 10 µM, stronger effect = higher value
[9] = Restrictive medium S. cerevisiae growth inhibition, OD615, pilot screen of yeast lifespan reduction project, restrictive growth control (AID 706;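 active = growth inhibition above a set limit, 3 SD over mean compound inhibition, in both replicates, cut at about 43% in these data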;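 note: modified DeaD lifespan yeast strain shifted to restrictive glucose medium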); conditions: OD615, 48 h, at 10 µM, stronger effect = higher value
[10] = viability gain of MRP-1-high H69AR cells under doxorubicin, pilot screen, MRP-1 activator project, CellTiter-Glo, duplicate (AID 807;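 active = viability increase at or above a cutoff of the median across tested compounds plus 3 SD, cut at about 8.5% in these data, passing the limit was not always enough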;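 note: compound pretreatment 18-22 h then 72 h combined with doxorubicin; 0% = doxorubicin alone and 100% = vehicle without doxorubicin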); conditions: H69AR viability with doxorubicin, CellTiter-Glo luminescence; at 10 µM; stronger effect = higher value
[11] = growth suppression of beta-catenin knockout HCT116, pilot screen, human colon tumor cells (AID 823;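 active = cell viability at or below a set limit in both duplicate runs, the limit being the all-compound median minus 4 SD, cut at about 23% in these data, passing the limit was not always enough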;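 note: 0% = wells killed by 20 µM Hyamine and 100% = untreated DMSO cell wells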); conditions: CellTiter-Glo, 60 h, at 10 µM, stronger effect = lower value
[12] = inhibitors of the yeast RAM network, pilot screen, dse1pr::URA3 reporter, 5-FOA selection (AID 869;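 active = inhibition over a set limit, the all-compound mean plus 3 SD, in both replicate runs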;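 note: 0% = DMSO wells with no growth and 100% = 10 µM 1-NA-PP1 with full growth; RAM network block rescues cells from 5-FOA so hits raise OD615 growth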); conditions: S. cerevisiae dse1pr::URA3 5-FOA growth, OD615, 2 d, at 10 µM, stronger effect = higher value
[13] = H69AR cells + 2 uM doxorubicin, measured here: viability with 2 uM doxorubicin, stronger effect = lower value
[14] = H69AR cells, compound alone cytotoxicity

Row | Structure (SMILES) | inhibition [1] | viability [2] | viability [3] | differential viability (reversal) ([4]; H69AR cells + 2 uM doxorubicin) | viability [4, 13] [%] | viability [4, 14] [%] | inhibition [5] | inhibition [6] | viability [7] | growth inhibition [8] | growth inhibition [9] | viability increase [10] | viability [11] | inhibition [12]
1 | CCC(C)NC(=O)c1c(N)n(CC2CCCO2)c2nc3ccccc3nc12 (stereo not given) | 0% (inactive) | 93% (inactive) | 53.4% (inactive) | -8.02% (inactive) | 61.5 | 53.4 | -0.4% (inactive) | 4.92% (inactive) | – | – | – | – | – | –
2 | O=c1[nH]c(=O)n(Cc2ccc(F)cc2)c(O)c1C=NCCCN1CCOCC1 | 0% (inactive) | – | 96% (inactive) | 3.54% (inactive) | 91.9 | 95.5 | -1.6% (inactive) | -2.22% (inactive) | 95.5% (inactive) | – | – | – | – | –
3 | CN1C[C@H](CNC(=O)OCc2ccccc2)C[C@@H]2c3cccc4c3c(cn4C)C[C@H]21 | 4% (inactive) | – | 2.42% (active) | 1.09% (inactive) | 65.2 | 66.3 | – | – | 66.3% (inactive) | – | – | – | – | –
4 | C[C@H]1CCC/C=C/C2C[C@H](O)CC2[C@H](O)/C=C/C(=O)O1 (stereo not given in full) | 0% (inactive) | 120% (inactive) | 7.17% (active) | 0.59% (inactive) | 1.34 | 1.93 | -2.08% (inactive) | 0% (inactive) | – | – | – | – | – | –
5 | OC(CNC1CCCCC1)c1ccccc1 (stereo not given) | 7% (inactive) | 104% (inactive) | 111% (inactive) | 12.3% (inactive) | 85.7 | 98 | -2.67% (inactive) | -2.55% (inactive) | 98% (inactive) | – | – | – | – | –
6 | CCOC(=O)C(C)Oc1cc(C)cc2oc(=O)c3c(c12)CCCC3 (stereo not given) | – | – | – | – | – | – | – | – | – | -9.51% (inactive) | -2.87% (inactive) | -4.65% (inactive) | 70.3% (inactive) | 1.43% (inactive)
7 | O=C(CN1CCN(Cc2cccc(Cl)c2)C1=O)N1CCC2(CC1)OCCO2 | 2% (inactive) | – | 87.6% (inactive) | -2.12% (inactive) | 91.7 | 89.5 | -3.12% (inactive) | -2.7% (inactive) | 89.5% (inactive) | – | – | – | – | –
8 | Cc1cccc(-n2c(O)c(C=NCCCN3CCOCC3)c(=O)[nH]c2=O)c1C | 2% (inactive) | – | 100% (inactive) | 14.8% (inactive) | 90.7 | 105 | 0.8% (inactive) | -2.7% (inactive) | 105% (inactive) | – | – | – | – | –
